Source: the supplement of paper PMC11417369
The full ranking holds about 25,000 sequences; the median of “ln(normalized median fluorescence intensity)” is about 9.3, and the highest 2% start at about 10. The sample as a whole holds a higher share of the highest values than the screen did.

Test system: PF3D7_0420300 AP2 domain 1 (GST-tagged)
Experiment: gcPBM binding intensity (ln(normalized median fluorescence intensity)); higher = stronger DNA binding
Method in brief: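 Each value is the highest Masliner-normalised natural-log median intensity across replicate spots of either orientation of a probe. The probes were primer-extended double-stranded 36-bp intergenic genomic sequences on an Agilent 4 × 180k array, alongside negative controls, exposed for 1 h to GST-tagged P. falciparum DNA-binding domains expressed in E. coli. Bound protein was picked up with Alexa488 anti-GST antibody and scanned at 488 nm.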

Sequence | gcPBM binding intensity (ln)
TATGAACACAGACACACACACAAAAAAAAAAAAAAA [CACACA_site7037] | 9.27
AAAAAAAAAAAACACACACACACACCCATATATAAA [CACACA_site1170] | 10.2
AATAAAAAGGAACACACACACACACCGATATATATA [CACACA_site5895] | 10.2
TAGTATTTATATGATTAACACACATATGGGTATTAA [CACACA_site8363] | 9.28
GACATTGATACCAGTAGTACCTATAGATGTTTGTTT [XGTACX_site5736] | 9.55
ATTTAACATATAAAATGTACATATATATATATATTT [XGTACX_site2525] | 9.25
TATAAATATATATATACACACACATACACAAAAAAA [CACACA_site9191] | 10.2
ATATATATATATATATATATAATAAAAGATCATTTA [XGTACX_negctrl_site371] | 9.09
AAAAAAATTCTGACTTGTACATATAAAATTTACAAA [XGTACX_site4408] | 8.78
CATATACAGAAACACACACACACATAAATAAATATA [CACACA_site1343] | 10.3
AATATATAAGCTGTTCTATTCAAGAATTATATCTTA [CACACA_negctrl_site270] | 9.06
AAAAAAAAAAAAAACACACACACACGCACATATACA [CACACA_site7288] | 10.2
CATACATACGGACACACACACATATATATATATATA [CACACA_site5598] | 9.97
TTAAAAAAAAAACACACACACATACCCATATATATA [CACACA_site5768] | 9.97
TATACTCATGGACACACACACATACACAGACATACA [CACACA_site5024] | 9.92
GCCATTGTACCATCCACACACATATAAATATGTATA [CACACA_site7303] | 9.85
ATATATATATATATATGTACTCATATTTTATTATTT [XGTACX_site898] | 9
TTAATACCCGGACACACACACACAAAATAAAATACA [CACACA_site4296] | 10.2
AAATTAATTAAATATACACACATATATAAATATATA [CACACA_site391] | 9.38
GAGAGTAAAACAAATATACACACCATAAAGTTATAA [CACACA_site1686] | 9.49
AATATAAATAAAAACACACACAATGGTACAGATATA [CACACA_site5930] | 10.1
TTATATTCTAGAGACACATGCGATTTTTTATTTTAT [TGCATGCA_site649] | 9.42

Sequence | gcPBM binding intensity (ln)
TTAACAAAGAAACACACACACACACCCAAAAAAAAA [CACACA_site516] | 10.2
TACAGATATTATTGCACACATATAAAATACCCCCAA [CACACA_site6014] | 9.89
TAAAACATAAGAGACACACACACATATATATATATA [CACACA_site3643] | 9.9
AGCTATTAATTTATTACATGCAAGATTAAAAGACTA [TGCATGCA_site281] | 8.99
TAATAATTATTGCACGCACACAAAAACCTATAGATT [CACACA_site2931] | 9.45
TATACAGATAAATACACACACACATATATATATATA [CACACA_site4845] | 10
ATGGCCATAATATAGACACACATATATAAATATATA [CACACA_site2230] | 9.28
TCTCATAGGAAACACACACACACACCCACATATATA [CACACA_site1738] | 10.2
AAACCGTGGGAGCACACACACACACGCGCACATATA [CACACA_site6288] | 10.1
TTATACTTTGGGTGGTGTACTATATTATGCTTATAA [XGTACX_site1106] | 9.51
TATATTATTTATTAGACACACATTATTAAAATATTT [CACACA_site4737] | 9.19
ATTACATAACAATATACACACTATTGATTAAAGAGA [CACACA_site5602] | 9.56
ATACTAACATTTTTTTGTACATATAACTATAAAATA [XGTACX_site1033] | 9.16
TTTTTCTGTTCTTTTTGTACTTAAATATATTTATTT [XGTACX_site5658] | 9.57
AGATATCTTGTGAAATAAAAAAAATAATTGCTTATA [CACACA_negctrl_site798] | 8.94
TATATAAATATACAAACACACATACAAACATATATA [CACACA_site4754] | 9.9
AAACAAATAGACACTTGTACGTAAGTAAATAATTAA [XGTACX_site6157] | 9.43
CGTGGGAGCGGACACACACACACACCCATATATATA [CACACA_site4340] | 10.1
AATTAATATTTAAATTGTACATGAACATTTTAATGT [XGTACX_site462] | 8.97
AATAGAACTATTACACGTACAGAACATGAATTAGTT [XGTACX_site7518] | 9.36
AAATTTGGTGAAGGATGTACTTTACCTAATACTTGT [XGTACX_site4825] | 9.21
AACAAATACGAACACACACACACACTAAAAAAAAAA [CACACA_site6386] | 10.2
